# Where “and” joins values, the source holds several entries; their conditions need not be identical. Identical values can stand only once. Inconclusive results are not listed. Where a call stands in place of a potency, no number is given. Calls of active or inactive are those of the source. Calls follow the shape of the dose curve; as a rule, active = well fitted curve in the direction sought with a large enough effect; inconclusive = small, poorly fitted or top-dose-only effect, or another doubt; inactive = no such curve, though single readings can be large; an effect the other way counts as inactive or inconclusive.
# What was measured:
# [1] = tested on: Zika virus NS2B-NS3 protease (unlinked complex); test: Primary screen GU Rhodamine qHTS for Zika virus inhibitors: Unlinked NS2B-NS3 protease assay (AID 1347159); also: nearly all actives have a fitted effect of over 60% in size; also: potency is read from the fitted curve at half-maximal effect
# Method in brief: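 Compounds, tested up to 114 microM, were incubated for 15 minutes with 25 nM unlinked NS2B-NS3 protease at pH 8.0. Cleavage of 1.5 microM Rhodamine110 substrate was then followed by fluorescence for 15 minutes.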
# [2] = tested on: Zika virus NS2B-NS3 protease (linked construct); test: Primary screen NINDS Rhodamine qHTS for Zika virus inhibitors (AID 1347160); also: nearly all actives have a fitted effect of over 55% in size; also: potency is read from the fitted curve at half-maximal effect
# Method in brief: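 Percent inhibition, normalized to uninhibited and enzyme-free controls, is fitted to a 4-parameter Hill equation. Fluorescence change comes from a 15-min cleavage of 1.5 microM bis-peptide Rhodamine110 substrate by 25 nM linked NS2B-NS3 at room temperature.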
# [3] = ZIKV-mCherry secondary qHTS for Zika virus inhibitors (AID 1347158); also: top concentration of the series differs between compounds
# Method in brief: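 Vero cells (5,000/well) were given compound, then infected with ZIKV-mCherry at MOI 1 for 48–72 h at 37 °C. After PFA fixation and Hoechst staining, imaging gave percent mCherry-positive cells. The positivity threshold was RFU above 450, 3 SD over negative controls.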
# [4] = Confirmatory screen NINDS Rhodamine qHTS for Zika virus inhibitors (AID 1347161); also: nearly all actives have a fitted effect of over 60% in size; also: potency is read from the fitted curve at half-maximal effect
# Method in brief: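 Purified linked NS2B-NS3 protease (NS2B hydrophilic domain joined to NS3 protease by flexible linker), 25 nM in 10 mM Tris-HCl pH 8.0, 0.01% Tween 20. Compounds titrated, 15 min preincubation at room temperature; 1.5 microM Rhodamine110 substrate, FITC fluorescence change over 15 min.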
# [5] = tested on: Zika virus NS2B-NS3 protease (linked); test: 384 well plate NINDS AMC confirmatory qHTS for Zika virus inhibitors (AID 1347163); conditions: Recombinant NS2B-NS3 protease, Ac-VKTGKR-AMC fluorescence; also: potency is read from the fitted curve at half-maximal effect; nearly all actives have a fitted effect of over 50% in size
# Source text: Description: Assay Submitters (PI): Avindra Nath, Ph.D., National Institute of Neurological Disorders and Stroke (NINDS), Bethesda, MD Radhakrishnan Padmanabhan, Ph.D., Georgetown University (GU), Washington D.C. Zika Virus causes congenital defects, including microcephaly and is associated with Guillain-Barre syndrome, eningoencephalitis and myelitis in infected adult. […] Using a target-based approach, we hope to establish a screening paradigm to uncover novel, cell-active NS2B-NS3 protease (Zika Virus) specific inhibitors from NCATS' collection of small molecules using qHTS. […] Four assay panel was created to identify potential Zika Virus inhibitors. Namely, (1) GU unlinked NS2B-NS3 AMC tagged protease qHTS, (2) GU unlinked NS2B-NS3 Rhodamine tagged protease qHTS, (3) NINDS linked NS2B-NS3 AMC tagged protease qHTS, (4) NINDS linked NS2B-NS3 Rhodamine tagged protease qHTS. Active compounds are validated using a secondary assay in 384 well plate format. Early Translation Branch (ETB) National Center for Advancing Translational Sciences (NCATS), Rockville, MD National Institute of Health (NIH), Bethesda, Maryland
# 384-well NINDS AMC Assay The protease was diluted to 7.5 nM, 40.9 nM, or 82 nM in assay buffer and dispensed into a 96-well PCR plate (Applied Biosystems); 20 or 22 microL was transferred to a black 384-well assay plate (final protease concentration of 5 nM, 30 nM, or 60 nM, respectively). Compounds (3 microL, 1 microM - 10 mM, DMSO) were diluted and transferred to the assay plate (final concentrations ranged from 100 nM to 1 mM). Compounds were incubated with protease for ~15 minutes. The substrate, Ac-VKTGKR-AMC (Genscript), was dissolved in DMSO to a concentration of 6 mM and further diluted into assay buffer to a working concentration of 180 microM, then dispensed into a 384-well preparation plate (Eppendorf). A multichannel repeat pipettor was used to add 3 or 5 microL of substrate to the assay plate to give a final concentration of 30 microM. The plate was incubated in the dark at room temperature. After 25 minutes, the fluorescence intensity (excitation: 355 nm, emission: 460 nm) was measured and normalized to no-enzyme and no-inhibitor controls. Aprotinin39 (VWR) was used as an intraplate control.
# [6] = tested on: Zika virus NS2B-NS3 protease (linked construct); test: 384 well plate NINDS Rhodamine confirmatory qHTS for Zika virus inhibitors (AID 1347164); conditions: rhodamine-110 peptide substrate fluorescence;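 also: fluorescence from protease cleavage of Ac-LKRR-rhodamine 110 substrate; potency is read from the fitted curve at half-maximal effect; nearly all actives have a fitted effect of over 65% in size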
# Method in brief: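 Fluorescence read at ex 485 nm/em 538 nm, 25 min after adding 10 microM Ac-LKRR-Rd substrate at room temperature in the dark; signal normalized to no-enzyme and no-inhibitor controls. Enzyme final 5, 30 or 60 nM; compounds, ~15 min preincubation.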
# [7] = Vero cells viability qHTS for Zika virus inhibitors (AID 1347167)
# Method in brief: (§1)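 Counter-screen for cytotoxicity of hits from NS2B-NS3 protease qHTS. Overnight-attached cells (2.5 x 10^5 cells/mL, DMEM/4% FBS) were dosed in titration, incubated 24 to 48 hours, then assayed by CellTiter Glo.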
# [8] = HepG2 cells viability qHTS for Zika virus inhibitors (AID 1347168); also: potency is read from the fitted curve at half-maximal effect
# Method in brief: as §1
# [9] = Confirmatory screen GU Rhodamine qHTS for Zika virus inhibitors qHTS (AID 1347157); also: nearly all actives have a fitted effect of over 70% in size; also: potency is read from the fitted curve at half-maximal effect
# Source text: Avindra Nath, Ph.D., National Institute of Neurological Disorders and Stroke (NINDS), Bethesda, MD
# Radhakrishnan Padmanabhan, Ph.D., Georgetown University (GU), Washington D.C.
# Zika Virus causes congenital defects, including microcephaly and is associated with Guillain-Barre syndrome, eningoencephalitis and myelitis in infected adult. […] Using a target-based approach, we hope to establish a screening paradigm to uncover novel, cell-active NS2B-NS3 protease (Zika Virus) specific inhibitors from NCATS' collection of small molecules using qHTS.
# Four assay panel was created to identify potential Zika Virus inhibitors. Namely, (1) GU unlinked NS2B-NS3 AMC tagged protease qHTS, (2) GU unlinked NS2B-NS3 Rhodamine tagged protease qHTS, (3) NINDS linked NS2B-NS3 AMC tagged protease qHTS, (4) NINDS linked NS2B-NS3 Rhodamine tagged protease qHTS. Active compounds were re-acquired and re-screened to confirm inhibition. Inhibitors were further screened against various confirmatory and counterscreens in dose response format.
# Early Translation Branch (ETB)
# National Center for Advancing Translational Sciences (NCATS), Rockville, MD
# National Institute of Health (NIH), Bethesda, Maryland
# Padmanabhan lab provided the NS2B hydrophilic domain and NS3 protease domain in a noncovalent complex used for the unlinked assay. Control compound aprotinin is obtained from Thermo Scientific (#78432; Waltham, Massachusetts). […]
# Briefly, 3 microL of enzyme (25 nM final concentration), in assay buffer (10 mM Tris-HCl pH 8.0 with 0.01% Tween 20) were dispensed into a 1,536-well solid-bottom black plate (Greiner Bio One, Monroe, NC). […] Plates were then immediately read on a ViewLux High-throughput CCD imager (PerkinElmer, Waltham, MA) equipped with FITC fluorescence optics (480(20) nm excitation, 540(25) nm emission), then incubated (room temperature, protected from light) for 15 minutes (~15% conversion). The change in fluorescence intensity over the 15-minute reaction period was normalized against no-inhibitor and no-enzyme controls and the resulting percent inhibition data were fitted to a 4-parameter Hill equation. […]
# [10] = molecular target: Lysine-specific demethylase 5B (Homo sapiens) (UniProt Q9UGL1); test: Optimization screen for KDM5B Histone Demethylases FDH coupled qHTS against the LOPAC library (AID 1347166)
# Sequence of Lysine-specific demethylase 5B (Homo sapiens) (Q9UGL1 whole entry, looked up): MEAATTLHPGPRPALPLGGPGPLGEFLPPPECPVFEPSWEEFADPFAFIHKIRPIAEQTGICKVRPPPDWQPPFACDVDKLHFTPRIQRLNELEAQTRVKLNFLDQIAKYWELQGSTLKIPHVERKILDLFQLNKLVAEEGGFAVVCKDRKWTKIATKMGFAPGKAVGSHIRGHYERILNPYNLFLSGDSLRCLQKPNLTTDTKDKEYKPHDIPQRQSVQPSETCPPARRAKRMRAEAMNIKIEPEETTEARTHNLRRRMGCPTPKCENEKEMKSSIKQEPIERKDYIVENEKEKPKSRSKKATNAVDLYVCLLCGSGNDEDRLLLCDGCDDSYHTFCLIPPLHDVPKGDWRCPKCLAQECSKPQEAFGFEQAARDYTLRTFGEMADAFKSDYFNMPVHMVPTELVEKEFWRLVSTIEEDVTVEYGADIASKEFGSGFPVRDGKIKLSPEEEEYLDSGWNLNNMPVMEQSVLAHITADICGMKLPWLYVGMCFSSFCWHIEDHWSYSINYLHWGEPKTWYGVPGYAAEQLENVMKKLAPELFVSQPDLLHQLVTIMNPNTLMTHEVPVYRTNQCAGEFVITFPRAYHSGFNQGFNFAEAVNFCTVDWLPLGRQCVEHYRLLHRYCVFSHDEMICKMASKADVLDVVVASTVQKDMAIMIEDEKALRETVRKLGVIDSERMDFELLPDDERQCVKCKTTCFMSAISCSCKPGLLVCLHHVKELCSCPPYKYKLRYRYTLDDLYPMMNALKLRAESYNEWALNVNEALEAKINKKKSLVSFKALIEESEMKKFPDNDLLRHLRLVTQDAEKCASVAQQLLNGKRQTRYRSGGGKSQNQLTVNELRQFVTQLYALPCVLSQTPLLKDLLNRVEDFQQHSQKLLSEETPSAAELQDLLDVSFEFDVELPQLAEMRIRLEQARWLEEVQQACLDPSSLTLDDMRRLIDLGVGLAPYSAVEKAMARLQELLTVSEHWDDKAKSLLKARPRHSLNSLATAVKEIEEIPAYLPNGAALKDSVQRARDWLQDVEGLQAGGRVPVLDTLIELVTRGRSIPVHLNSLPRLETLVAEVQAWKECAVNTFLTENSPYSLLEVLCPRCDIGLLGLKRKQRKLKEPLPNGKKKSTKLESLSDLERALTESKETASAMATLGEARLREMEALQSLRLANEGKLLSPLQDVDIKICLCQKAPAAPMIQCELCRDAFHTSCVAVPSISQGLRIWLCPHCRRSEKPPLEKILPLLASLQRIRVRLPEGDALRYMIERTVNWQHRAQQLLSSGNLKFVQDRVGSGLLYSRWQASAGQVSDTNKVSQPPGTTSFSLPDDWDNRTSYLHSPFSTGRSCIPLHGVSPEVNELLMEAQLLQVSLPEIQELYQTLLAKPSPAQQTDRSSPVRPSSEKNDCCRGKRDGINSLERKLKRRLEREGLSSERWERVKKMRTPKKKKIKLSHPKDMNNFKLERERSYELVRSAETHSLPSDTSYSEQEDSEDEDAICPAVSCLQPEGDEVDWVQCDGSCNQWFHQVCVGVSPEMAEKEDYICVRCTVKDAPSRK
# Method in brief: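 KDM5BDeltaAP (200nM final) preincubated 10 min with compound, then 12.5uM H3K4Me3, 25uM a-ketoglutarate, ascorbate, Fe(II), NAD+ and FDH added; 50mM HEPES pH 7.5, 0.01% Tween-20. NADH fluorescence (340/450 nm) change over 30 min, room temperature.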
smiles,measurement,setting,value
CCN(CC)C(=O)c1ccc(C2=CC3(CCNCC3)Oc3cccc(O)c32)cc1,Potency,[1],inactive
same,Potency,[2],inactive
CC(=O)Nc1ccc(OC[C@](C)(O)C(=O)Nc2ccc([N+](=O)[O-])c(C(F)(F)F)c2)cc1,Potency,[1],inactive
same,Potency,[2],inactive
CN(C)[C@@H]1C(=O)C(C(N)=O)=C(O)[C@@]2(O)C(=O)C3=C(O)c4c(O)cccc4[C@@](C)(O)[C@H]3[C@H](O)[C@@H]12,outcome,[3],inactive
same,Potency,[4],19.7 µM (active) and 7.82 µM (active)
same,Potency,[5],158 µM (active) and 8.91 µM (active)
same,Potency,[6],50.1 µM (active) and 2.51 µM (active)
same,Potency,[7],inactive
same,Potency,[8],inactive
O=[N+]([O-])c1c(Cl)c(Cl)cc(Cl)c1Cl,Potency,[9],inactive
same,Potency,[4],inactive
CCNC(=O)C[C@@H]1N=C(c2ccc(Cl)cc2)c2cc(OC)ccc2-n2c(C)nnc21,Potency,[1],inactive
O=C(Oc1ccc([N+](=O)[O-])cc1)N1CCN(Cc2cccc(Oc3ccccc3)c2)CC1,Potency,[1],inactive
same,Potency,[2],inactive
O=C1C(I)=CC(=C(c2cc(I)c(O)c(I)c2)c2ccccc2C(=O)O)C=C1I,Potency,[9],2.82 µM (active)
same,outcome,[3],inactive
same,Potency,[4],2.51 µM (active)
same,Potency,[5],50.1 µM (active)
same,Potency,[6],8.91 µM (active)
CC(N[C@H]1C[C@H]1c1ccccc1)c1ccc2c(c1)OCCO2 (some centres undefined),Potency,[1],inactive
O=C(O)c1cc(Oc2ccc(C(F)(F)F)cc2Cl)ccc1[N+](=O)[O-],outcome,[3],inactive
same,Potency,[5],562 µM (active)
same,Potency,[6],316 µM (active)
Cc1[nH]nc2ccc(-c3cncc(OC[C@@H](N)Cc4c[nH]c5ccccc45)c3)cc12,Potency,[1],inactive
same,Potency,[2],inactive
CC(C)N(CCNC(=O)CN1CCCC1=O)C(C)C,Potency,[1],inactive
same,Potency,[2],inactive
CN1CCN(c2ccc([N+](=O)[O-])c3no[n+]([O-])c23)CC1,Potency,[1],inactive
same,Potency,[2],inactive
Cc1c(C(=O)Nc2cccc(C(F)(F)F)c2)cc(-c2ccccc2)n1CCCN1CCOCC1,Potency,[1],inactive
same,Potency,[2],inactive
CCc1c(C(=O)C(N)=O)c2c(OCC(=O)O)cccc2n1Cc1ccccc1,Potency,[1],inactive
same,Potency,[2],inactive
O=C(N[C@@H](COc1ccc2[nH]c(=O)[nH]c2c1)c1ccccc1)c1cccn(Cc2ccc(F)c(F)c2)c1=O,Potency,[1],inactive
same,Potency,[2],inactive
CC(=O)N(C)c1cccc(-c2ccnc3c(C(=O)c4cccs4)cnn23)c1,Potency,[1],inactive
same,Potency,[2],inactive
same,Potency,[4],inactive
same,Potency,[7],inactive
same,Potency,[8],inactive
O=C(O)CNC(=O)c1c(O)c2ccccc2n(Cc2ccccc2)c1=O,Potency,[1],12.6 µM (active)
same,Potency,[2],11.2 µM (active)
S=C(NC1CCCCC1)N1CCC(c2cnc[nH]2)CC1,Potency,[1],inactive
same,Potency,[2],inactive
same,outcome,[10],inactive
CC1(N2CCC(n3c([C@@H]4CCCNC4)nc4ccccc43)CC2)CCCCCCC1,Potency,[1],inactive
same,Potency,[2],inactive
Nc1c(Cl)c(Cl)c(Cl)c(Cl)c1Cl,Potency,[9],inactive
same,Potency,[4],inactive
CCNC(=O)CC1N=C(c2ccc(Cl)cc2)c2cc(OC)ccc2-n2c(C)nnc21 (centres undefined),Potency,[1],inactive
same,Potency,[2],inactive
CC(=O)NCCc1c[nH]c2ccccc12,Potency,[1],inactive
same,Potency,[2],inactive
same,outcome,[10],inactive
CCOC(=O)Nc1ccc(NCc2ccc(F)cc2)cc1N,Potency,[1],inactive
same,Potency,[2],inactive
O=C1C=CC[C@@H]2[C@H]3CCCN4CCC[C@@H](CN12)[C@@H]34,Potency,[1],inactive
O=C(N[C@H]1CN2CCC1CC2)c1ccc(Cl)cc1,Potency,[1],inactive
same,Potency,[2],inactive
same,outcome,[10],inactive
Cc1ccccc1-n1c(Cn2cnc3c(N)ncnc32)nc2cccc(C)c2c1=O,Potency,[1],inactive
same,Potency,[2],inactive
Cc1ccccc1-n1c(Cn2ncc3c(N)ncnc32)nc2cccc(C)c2c1=O,Potency,[1],inactive
same,Potency,[2],inactive
CC(C)Oc1cccnc1N(C)C1CCN(Cc2ccccc2)CC1,Potency,[4],inactive
same,Potency,[7],inactive
same,Potency,[8],inactive
CC1=C(O)C(=O)C=C2C1=CC=C1[C@@]2(C)CC[C@@]2(C)[C@@H]3C[C@](C)(C(=O)O)CC[C@]3(C)CC[C@]12C,Potency,[4],5.53 µM (active) and 2.77 µM (active)
same,Potency,[5],79.4 µM (active)
same,Potency,[6],28.2 µM (active)
same,Potency,[8],18.5 µM (active) and 7.37 µM (active)
C=CCN1CC[C@]23CCCCC2[C@H]1Cc1ccc(O)cc13 (some centres undefined),Potency,[7],inactive
same,Potency,[8],inactive

# Source: PubChem BioAssay (NCATS)
